About 1,800 (0.62%) of roughly 290,000 compounds were called active. This excerpt belongs to a sample that is enriched for actives. A number with no mark means an inactive call. Rule as the data show it: active = inhibition above about 50%; inactive = the rest.
Assay: inhibition of NOD2-driven NF-kB reporter – cell-based, luminescence, uHTS, HEK293 (AID 1566)
Conditions: HEK293 NOD2/NF-kB luciferase reporter, at 4 µM, hits give high values

| SMILES | inhibition |
| --- | --- |
| O=C(Nc1nc(-c2ccc(-c3ccccc3)cc2)cs1)c1cc([N+](=O)[O-])ccc1N1CCOCC1 | 6% |
| Cc1cccc(NC(=O)CCSc2ccccc2)c1C | -32.5% |
| CCOc1cccc(/C=N/NC(=O)c2cc(C3CC3)[nH]n2)c1O | 63.2% (active) |
| CCOc1cc(/C=C2\SC(=O)N(CC(=O)Nc3ccccc3F)C2=O)cc([N+](=O)[O-])c1O | 55.8% (active) |
| Cc1cc(=O)n2nc(N3CCC(C(=O)N4CCN(c5ccccc5)CC4)CC3)sc2n1 | -8.2% |
| COc1cc(/C=C2/CC/C(=C/c3ccc(O)c(OC)c3)C2=O)ccc1O | -69.1% |
| Cc1cc(C)c2c(N)c(C(=O)Nc3ncc(C)s3)sc2n1 | 62% (active) |
| O=C(NC1CCCCC1)C1CN(S(=O)(=O)c2ccccc2)CCN1S(=O)(=O)c1ccccc1 (stereo not drawn) | 20.9% |
| O=C(COc1ccccc1)Nc1cc(C(F)(F)F)ccc1N1CCCC1 | 24.5% |
| C/C(=N\NC(=O)c1ccc(COc2ccccc2)cc1)c1ccncc1 | -1.5% |
| O=C(Nc1c(-c2ccc(F)cc2)nc2ccccn12)c1ccc(F)cc1 | 79.7% (active) |
| CCCCN(Cc1ccco1)C(=O)c1cc2c(=O)[nH]c3ccc(C)cc3c2s1 | 34.9% |
| CC[n+]1c(/C=C/c2ccc(OC)c(OC)c2)ccc2ccccc21 | -117% |
| COC(=O)c1c(-c2cccs2)csc1NC(=O)CSc1ncnc2sc(C)c(C)c12 | 51.2% (active) |
| C=CCNC(=S)NNC(=O)COc1ccc2cc(Br)ccc2c1 | -39.9% |
| COc1ccc(Cn2c(C3CC3)nc3ccc(NC(=O)c4ccco4)cc3c2=O)cc1 | -43.8% |
| Cc1oc(-c2ccc(Cl)cc2)nc1CN1CCCC(C(=O)N2CCOCC2)C1 (stereo not drawn) | 10.7% |
| O=C(COC(=O)c1ccc(Br)cc1)NC1CCCC1 | 10.3% |
| Cc1ccc2nc(C)c(CN3CCN(c4ccc([N+](=O)[O-])cc4Cl)CC3)n2c1 | 52.7% (active) |
| CCOc1ccc(CN(C)CC(=O)Nc2cc(OC)c([N+](=O)[O-])cc2C)cc1 | -8% |
| CCOc1ccc(N=C2SC(C(=O)Nc3ccccc3C#N)C(N)=C2C(=O)Nc2ccc(Cl)cc2)cc1 (stereo not drawn) | 13.4% |
| Cc1cc(C)c(S(=O)(=O)Nc2cc(SCC(=O)O)c(O)c3ccccc23)cc1C | 29.2% |
| O=C(Nc1ccc2c(c1)OCO2)C1CCN(Cc2cc3c(cc2O)OCO3)CC1 | 1.5% |
| O=C(N/N=C/c1ccc([N+](=O)[O-])cc1)c1cc2ccccc2o1 | 30.1% |

| SMILES | inhibition |
| --- | --- |
| CCn1c(=O)c(C(=O)Nc2cnccn2)c(O)c2ccccc21 | 18.7% |
| COC(=O)C(C)Oc1ccc(-c2nccc(-c3cccs3)n2)cc1 (stereo not drawn) | -13.1% |
| Oc1ccc(N=Nc2c(O)ccc3ccccc23)cc1 | 17% |
| COc1ccc(NC(=O)CSc2nc3nc(-c4cccs4)cc(C(F)(F)F)c3c(=O)[nH]2)c(OC)c1 | 22.2% |
| COc1ccc(/C=N/Nc2nnc(-c3ncc[nH]3)c3ccccc23)cc1 | -81.3% |
| OCCC1CN(Cc2cccn2-c2ccccn2)CCN1C1CCCCC1 (stereo not drawn) | -19.4% |
| Cc1cc(/C=C2\SC(=O)N(C)C2=O)c(C)n1-c1ccc(O)cc1 | 0.7% |
| O=C(c1ccccc1)N1CCN(CC(O)COc2cccc3ccccc23)CC1 (stereo not drawn) | -10% |
| CCC(CC)COC(=O)C1=C(C)NC(=O)NC1c1cc(OC)ccc1OC (stereo not drawn) | -2% |
| Cc1ccc(NC(=O)c2cc(C)nc3ccccc23)c(C)c1 | 1.4% |
| CCN(CC)c1ccc(/C=N/NC(=O)C(O)(c2ccccc2)c2ccccc2)o1 | 3.6% |
| Cc1ccc2[nH]cc(/C=C/c3cc[n+](C)cc3)c2c1 | 48% |
| CCCNC(=O)CCCN1C(=O)c2ccccc2Sc2ncccc21 | 7.1% |
| N#Cc1cc(-c2ccccc2)nc(Oc2ccccc2)n1 | 10.8% |
| CC(C)(C)c1ccc(C(=O)Nc2ccc(NC(=O)C(=O)O)cc2)o1 | 9.4% |
| O=C(c1ccncc1)c1ccc(NS(=O)(=O)c2ccc(Br)s2)cc1 | 23.1% |
| CCCNC(=S)N1CCC(C(=O)c2ccc(OC)cc2)CC1 | 15.3% |
| O=C1CCN(Cc2ccc([N+](=O)[O-])cc2)CCN1[C@H](CO)c1ccccc1 | 8.7% |
| Cc1ccc(Cn2c(=O)c3ccccc3n3c(SCC(=O)N4CCCCC4C)nnc23)cc1 (stereo not drawn) | 8.3% |
| COc1ccc(-c2nc(C#N)c(N3CCN(c4cccc(Cl)c4)CC3)o2)cc1OC | 0.1% |
| COc1cc(C(=O)Nc2ccccc2N2CCOCC2)ccc1OCc1c(C)noc1C | 1.5% |
| CCOC(=O)Cc1nnc2c(Nc3ccc(C)cc3)nc3nonc3n12 | -2.9% |
| Cc1ccn2c(NC(=O)c3cccs3)c(-c3ccccc3)nc2c1 | 17.5% |
| CCCCCCCCNc1ncnc2ccccc12 | 55.7% (active) |

Reference: PubChem BioAssay AID1566 (Sanford-Burnham Center for Chemical Genomics, 2009)
